Over roughly 9,900 sequences, “r (bound/input frequency ratio)” has its median near 0.7; the highest 2% begin near 6.5. What follows is part of a selection rich in the highest values, with near analogues and random picks from the rest.
B1: ENSMUSG00000061578.285|Ksr2 (ssRNA)
RNA: GGGAGUUCUACAGUCCGACGAUCGCUUCGAUAUCCGCAUGCUAGGAUAUAUCUCUGUGGCCAGGGCUGGACUGAGACUGACCCCCUCCUACUAAGCAUCUUAGAGUUUCUCUUUUCUCUUUAAUUGCAUCAGGACCCCUUUGGUCCAUGUACCCCGGUCUCUGUCACAUGCCUUUGUAUCUUGGAGGAAGUAAGAGAGGAGAGAGCCAGGGAGGGCUGAAGCUCUGGGACCCUGAAGUGUCCCCCGGGAACUGGGACUCACUCAUCUUCUCCUGUUUGUAGCUCAAUGACCCAGUGGGUCACACUCUUGCGGUCGCACUAGUGUGGAAUUCUCGGGUGUCAAGG
B2: ENSMUSG00000029028.201|Lrrc47 (ssRNA)
RNA: GGGAGUUCUACAGUCCGACGAUCGCUUCGAUAUCCGCAUGCUAAGCACACAGCUGCCAUCCCUCGAGCCACAGUGCCUGGUCCUAAGGACCCAGCAGCUGCACAGAGGACUUGGUGGCCCCGUGCCUUGCCAUCUGGCUGAGAAGAGAACCAGACCCUCAGCCUUCCCCCUCGACACCUUCUCGUUGGUGACCUCUGACCUUAAAGGACCAUUUCUACCUUCUGUAAAAGAACACCUGUUUGGGGUUGCGUGCGGCUUUCAUCCUAAGGCCGUGCGAGAGCCGUUAGCUGUCAGAACUAGUGACUCUUGCGGUCGCACUAGUGUGGAAUUCUCGGGUGUCAAGG
B3: ENSMUSG00000028439.16|Fam219a (ssRNA)
RNA: GGGAGUUCUACAGUCCGACGAUCGCUUCGAUAUCCGCAUGCUAAUUCAGUAGUGGGCGGGGUCGCCGCGGUGCACGGGGCGCUGACCUGGGCCCGGUGGGAUGCAGCAGGAGAGACCCCUACCCUGCUGGUCCACUGGUCCCCAGCCCCGCGCCUCUUAGAGCCGCCAACCUCGUAACAGUCAUUGCUUCCUCCUAUGGUAGGACGUGUACCUCUGUGUGUUCAAGGAGCCGGAGAAACCAAAACCGGGUCUGUCUCCAGCCCCGGGGCUGAGGAGGGGUGGGCACUGUUUGUUCGGUUACUUCUCUUGCGGUCGCACUAGUGUGGAAUUCUCGGGUGUCAAGG
B4: ENSMUSG00000031028.682|Tub|139:143;183:187;256:260 (ssRNA)
RNA: GGGAGUUCUACAGUCCGACGAUCGCUUCGAUAUCCGCAUGCUACUAUUUUGGAGUGGUCAGACAUUUUAUUUUUGUUCAAAAUUAUCUGGAGUUUUAGACAAACUUGCAAAACUGUGCUUUUAUUAAGUGACUUUUUGAAUAAACUUUUUGGUAUUCUGAAGCAAAUGUAUUUAUUUAUUGCAUACUGCAAUGACAAACUUGGUAUUUUCCCAUAAUGACAUUAUCAUACUUGUAGAAUUUAGUGUUUGUCUAAGUACAGACAUGUAUCAACACAUUAAACUUGAACUGUUUGACGGCACACACUCUUGCGGUCGCACUAGUGUGGAAUUCUCGGGUGUCAAGG
B5: ENSMUSG00000090935.52|Synj2bp (ssRNA)
RNA: GGGAGUUCUACAGUCCGACGAUCGCUUCGAUAUCCGCAUGCUAGUGUCCCUGAGAGUACAGCACAGGUUACCAGUGCAGAAUGGACCUAUAGUACAUCGAGGUGAAGGAGAGCCAAGUGGAGUUCCUGUAGCUAUGGUGCUGCUACCAGUGUUUGCCCUCACCAUGGUAGCAGUUUGGGCCUUCGUGAGAUACCGAAAGCAGCUUUGAAAUGCUUGCUGUCUUCCAGUGUGUCCAAUGAACUCUCUCUCUCACUCACCAUCUCUGACAUCCUCCCAUAUUCUUUCUCCUCCACAUAGCCAAUACUCUUGCGGUCGCACUAGUGUGGAAUUCUCGGGUGUCAAGG
B6: ENSMUSG00000061578.273|Ksr2 (ssRNA)
RNA: GGGAGUUCUACAGUCCGACGAUCGCUUCGAUAUCCGCAUGCUAGGCCCUGGGCUCCAGAGUCGCUGAAGACCACUCUCCACAGCAGCUGUAACCCCAUCUAACAAGCCCUGUUCUGGAUAUAUCUCUGUGGCCAGGGCUGGACUGAGACUGACCCCCUCCUACUAAGCAUCUUAGAGUUUCUCUUUUCUCUUUAAUUGCAUCAGGACCCCUUUGGUCCAUGUACCCCGGUCUCUGUCACAUGCCUUUGUAUCUUGGAGGAAGUAAGAGAGGAGAGAGCCAGGGAGGGCUGAAGCUCUGGGACCCUCUUGCGGUCGCACUAGUGUGGAAUUCUCGGGUGUCAAGG
B7: ENSMUSG00000058297.297|Spock2|59:64 (ssRNA)
RNA: GGGAGUUCUACAGUCCGACGAUCGCUUCGAUAUCCGCAUGCUAUGAGAGAGAGAAUACCCGAGGGCCACCCUGAUGCCCAGGAAGAGUGAGGGCAGCCCCCACACACGUGGAAGAGGCUGGGCAGCUAGCUACUGGGGACCUUGUGCUGAGGCUUCCAGGACAAAGCCCCAGUCUGGCUCUCCCCCAGCCUCUCAGGGGCACUGGCUGGUCACAUCCACUGAGUAUUGAUCGGUUGGACUUUAGGGAAGAGCCUCCUCCUUCCCAUUCCUUUCUGCCACCCUGGAAUGGCCACCUUAAUCGUCCUCUUGCGGUCGCACUAGUGUGGAAUUCUCGGGUGUCAAGG
B8: ENSMUSG00000058297.284|Spock2|1:18;137:142 (ssRNA)
RNA: GGGAGUUCUACAGUCCGACGAUCGCUUCGAUAUCCGCAUGCUAACACACACACACACACACAGAGAGAGAGAGAGAGAGAGAGAGAGAGAGAGAGAGAAAGAGAGAGAGAAUGAGAGAGAAUGAGAGAGAGAAUACCCGAGGGCCACCCUGAUGCCCAGGAAGAGUGAGGGCAGCCCCCACACACGUGGAAGAGGCUGGGCAGCUAGCUACUGGGGACCUUGUGCUGAGGCUUCCAGGACAAAGCCCCAGUCUGGCUCUCCCCCAGCCUCUCAGGGGCACUGGCUGGUCACAUCCACUGAGUACUCUUGCGGUCGCACUAGUGUGGAAUUCUCGGGUGUCAAGG
B9: ENSMUSG00000058297.286|Spock2|1:6;125:130 (ssRNA)
RNA: GGGAGUUCUACAGUCCGACGAUCGCUUCGAUAUCCGCAUGCUAACACACAGAGAGAGAGAGAGAGAGAGAGAGAGAGAGAGAGAGAAAGAGAGAGAGAAUGAGAGAGAAUGAGAGAGAGAAUACCCGAGGGCCACCCUGAUGCCCAGGAAGAGUGAGGGCAGCCCCCACACACGUGGAAGAGGCUGGGCAGCUAGCUACUGGGGACCUUGUGCUGAGGCUUCCAGGACAAAGCCCCAGUCUGGCUCUCCCCCAGCCUCUCAGGGGCACUGGCUGGUCACAUCCACUGAGUAUUGAUCGGUUGGCUCUUGCGGUCGCACUAGUGUGGAAUUCUCGGGUGUCAAGG
B10: ENSMUSG00000058297.285|Spock2|1:12;131:136 (ssRNA)
RNA: GGGAGUUCUACAGUCCGACGAUCGCUUCGAUAUCCGCAUGCUAACACACACACACAGAGAGAGAGAGAGAGAGAGAGAGAGAGAGAGAGAGAAAGAGAGAGAGAAUGAGAGAGAAUGAGAGAGAGAAUACCCGAGGGCCACCCUGAUGCCCAGGAAGAGUGAGGGCAGCCCCCACACACGUGGAAGAGGCUGGGCAGCUAGCUACUGGGGACCUUGUGCUGAGGCUUCCAGGACAAAGCCCCAGUCUGGCUCUCCCCCAGCCUCUCAGGGGCACUGGCUGGUCACAUCCACUGAGUAUUGAUCCUCUUGCGGUCGCACUAGUGUGGAAUUCUCGGGUGUCAAGG
B11: ENSMUSG00000028439.112|Fam219a|120:124 (ssRNA)
RNA: GGGAGUUCUACAGUCCGACGAUCGCUUCGAUAUCCGCAUGCUACAAAGGGAUACUGUCUCUCCAUUAGAUAACUCCUUCCACUGUCUCCCUCCCCCGCUUUCUUACUUUCUGAGGGUUGGGAAGGUAAGAUGGGCCUUAGAGAGAAGCCAGGUUUGGGGAUGCAUACACCUGUUCUCACCGGUCUCUAACCAGUGCAUCUGUCUCUCUGCCUCAUCCCCACACCGCCCUGCCACCCCCAGUCUUCUGUCUAUUGGUUCCAGGCUGGAAGCAAGAGAUAAGGCUGGCCUCCUGUGCCCCAUUGCCUCUUGCGGUCGCACUAGUGUGGAAUUCUCGGGUGUCAAGG
B12: ENSMUSG00000031028.669|Tub (ssRNA)
RNA: GGGAGUUCUACAGUCCGACGAUCGCUUCGAUAUCCGCAUGCUAAUUUCUCUAGCUGAGAGCACACUUAGCCAGUUUUCACGCCUAGAACAUAUAUGUCGAUUUGCACAUGAUUGUCUUUUCCUAUUUUGGAGUGGUCAGACAUUUUAUUUUUGUUCAAAAUUAUCUGGAGUUUUAGACAAACUUGCAAAACUGUGCUUUUAUUAAGUGACUUUUUGAAUAAACUUUUUGGUAUUCUGAAGCAAAUGUAUUUAUUUAUUGGUAUGUGCAAUGACAAACUUGGUAUUUUCCCAUAAUGACAUUAUCUCUUGCGGUCGCACUAGUGUGGAAUUCUCGGGUGUCAAGG
B13: ENSMUSG00000061578.833|Ksr2 (ssRNA)
RNA: GGGAGUUCUACAGUCCGACGAUCGCUUCGAUAUCCGCAUGCUACUCACAGUUUCAAAGGGCUCAGUCCAUAGCUGCCUGACUCUGUGUUUCUAGGCCUUUCUUGAGGCAAGUGUUCAUCAUGAUAGUGUGAGGGUGAGGAGGAGUUUCUUCAUGGCAAACAGGAAGCAAAGAGCAAUACAGGAAAAGGUCAGGGGUGAGAUGUGUCAUUGCCACUUCCUCCAGCUAGGACCUUUGAGCAUCACAUUGUGAAGCCAUCCAGGGACUUGGGGGUUAGGUCAGAGGUAUCAAUACAUCUCCGGAAACUCUUGCGGUCGCACUAGUGUGGAAUUCUCGGGUGUCAAGG

biological target: TDP-43 (Homo sapiens, UniProt Q13148 1-414); assay: RNA Bind-n-Seq with designed 260-mer pool; 25 mM Tris-HCl, 150 mM KCl, 3 mM MgCl2, BSA (printed 500 mg/mL), 20 units/mL SUPERase IN; pH not stated; 500 nM RNA pool, 1 h, 4 C; TDP-43 5, 50, 500 nM; high values mean tight binding; conditions: protein: recombinant; tags: SBP (GST cleaved off with PreScission; pGEX-GST-SBP)
Sequence (Q13148 whole entry): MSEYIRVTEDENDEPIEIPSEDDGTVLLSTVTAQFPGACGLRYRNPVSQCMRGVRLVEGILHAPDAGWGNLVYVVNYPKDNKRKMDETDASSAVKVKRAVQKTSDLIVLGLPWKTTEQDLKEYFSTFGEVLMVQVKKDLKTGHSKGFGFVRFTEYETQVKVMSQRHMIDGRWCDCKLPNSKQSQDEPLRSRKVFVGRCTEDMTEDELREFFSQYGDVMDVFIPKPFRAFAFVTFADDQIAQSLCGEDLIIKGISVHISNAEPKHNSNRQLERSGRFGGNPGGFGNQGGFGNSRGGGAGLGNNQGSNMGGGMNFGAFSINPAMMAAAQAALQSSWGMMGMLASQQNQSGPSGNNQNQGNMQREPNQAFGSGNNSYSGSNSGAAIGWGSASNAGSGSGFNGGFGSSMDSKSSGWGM
Method in brief: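 The incubation lasted 1 h at 4 °C and used 500 nM of an in vitro-transcribed 260-nt 3′ UTR oligo pool with recombinant SBP-tagged TDP-43 at 5, 50 or 500 nM immobilized on streptavidin beads. It took place in 25 mM Tris-HCl, 150 mM KCl, 3 mM MgCl2, BSA and SUPERase IN. Bound RNA was washed, eluted with biotin, converted to cDNA, PCR-amplified and sequenced to give R, each oligo's normalized abundance in the bound sample divided by that in input. Two independent protein batches provided the duplicates.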

| Binder | binding signal |
| --- | --- |
| B1 | 0.368 R (bound/input frequency ratio) |
| B2 | 0.156 R (bound/input frequency ratio) |
| B3 | 0.466 R (bound/input frequency ratio) |
| B4 | 0.0217 R (bound/input frequency ratio) |
| B5 | 1.19 R (bound/input frequency ratio) |
| B6 | 0.384 R (bound/input frequency ratio) |
| B7 | 6.44 R (bound/input frequency ratio) |
| B8 | 8.98 R (bound/input frequency ratio) |
| B9 | 6.42 R (bound/input frequency ratio) |
| B10 | 7.3 R (bound/input frequency ratio) |
| B11 | 0.515 R (bound/input frequency ratio) |
| B12 | 0.0963 R (bound/input frequency ratio) |
| B13 | 1.23 R (bound/input frequency ratio) |

— PMC12864922, “TDP-43 directly inhibits mRNA accumulation in neurites through modulation of mRNA stability”
